In test [1] the target is Cell division control protein 42 homolog (Homo sapiens) (UniProt P60953). Kind of test: inhibition of fluorescent GTP binding to constitutively active Cdc42 – biochemical, multiplex bead flow cytometry, Bodipy-FL-GTP, dose response (AID 1333;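 active = fitted half-maximal concentration within the tested dose range, moderate curve steepness, a statistically real signal drop, and little compound fluorescence or tag-binding interference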). A general note: In flow cytometry, cells or beads pass a laser one at a time.
Cell division control protein 42 homolog (Homo sapiens), sequence (P60953 whole entry, looked up): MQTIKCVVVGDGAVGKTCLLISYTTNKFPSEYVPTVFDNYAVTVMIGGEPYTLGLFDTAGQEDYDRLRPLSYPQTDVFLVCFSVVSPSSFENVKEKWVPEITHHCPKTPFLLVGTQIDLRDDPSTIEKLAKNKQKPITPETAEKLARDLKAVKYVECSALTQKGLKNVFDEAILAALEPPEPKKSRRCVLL
Test [2] shares this target. Kind of test: inhibition of fluorescent GTP binding to wildtype Cdc42 – biochemical, multiplex bead flow cytometry, Bodipy-FL-GTP, dose response (AID 1334;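 active = fitted half-maximal concentration within the tested range, moderate curve steepness, significant signal drop, and little compound fluorescence or bead-linkage interference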). Particulars: bead-based flow cytometry, Bodipy-FL-GTP binding to GST-Cdc42; at 100 µM (top of the series) unless noted.
For test [3], the target named is GTPase HRas (Homo sapiens) (UniProt P01112). Kind of test: Ras wt fluorescent GTP loading blockade – biochemical, wildtype, multiplex bead flow cytometry, dose response (AID 1335;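 active = fitted half-maximal concentration within 10 nM to 100 µM, steepness 0.5 to 2, significant signal drop, low assay interference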). As to conditions: bead-based flow cytometry, Bodipy-GTP binding to GST-Ras; at 100 µM (top of the series) unless noted.
GTPase HRas (Homo sapiens), sequence (P01112 whole entry, looked up): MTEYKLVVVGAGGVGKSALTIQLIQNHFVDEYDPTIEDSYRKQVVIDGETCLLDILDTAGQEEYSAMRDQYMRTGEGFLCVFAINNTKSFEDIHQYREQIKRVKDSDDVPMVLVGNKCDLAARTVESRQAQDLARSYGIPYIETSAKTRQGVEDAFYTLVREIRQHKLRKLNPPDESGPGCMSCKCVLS
For test [4], the system named is Ras-related protein Rab-7a (dog), GTP binding. Kind of test: blockers of fluorescent GTP binding to Rab7 – biochemical, wildtype, multiplex bead flow cytometry, dose response (AID 1336).
The target in test [5] is Ras-related C3 botulinum toxin substrate 1 (Homo sapiens) (UniProt P63000). Kind of test: inhibition of wildtype Rac1 nucleotide loading – biochemical, multiplex bead flow cytometry, dose response (AID 1340;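 active = dose curve with midpoint inside tested range, moderate steepness, plateau gap beyond fit error, low compound glow and bead-link interference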). As to conditions: GST-Rac1 beads, Bodipy-FL-GTP binding; at 100 µM (top of the series) unless noted.
Test [6] concerns the target GTPase HRas (Homo sapiens) (UniProt P01112). Kind of test: blockade of GTP loading onto mutant Ras – biochemical, activated mutant, multiplex bead flow cytometry, dose response (AID 1341;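 active = dose-response curve with midpoint inside the tested range, moderate steepness, significant amplitude and little compound fluorescence or bead-attachment interference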;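 also: GST-tagged constitutively activated Ras mutant immobilized on beads and multiplexed with other GTPases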).

For part of these data: Measured potencies and affinities stand elsewhere. Active and inactive are the calls of the source. Unless noted, no rule for the calls is given here.

Turning to `CCOc1cc(/C=N/NC(=O)c2cc(-c3cccnc3)nc3ccccc23)ccc1O`, the molecule was called inactive in test [1], in test [4] and in test [6]. In addition, the fluorescence, percent of control (lower = inhibition) in test [2] came to 33.8%. In addition, the GTP binding, percent of control in test [3] came out at 80.2%. In test [5], this molecule showed a GTP binding signal, raw median fluorescence (lower = inhibition) (MCF (arbitrary fluorescence units)) of 188.
For `Cc1cc2ccccn2c1C(=O)c1cc([N+](=O)[O-])cc([N+](=O)[O-])c1`, the outcome in test [1], in test [4] and in test [6] was inactive. Besides, the fluorescence, percent of control (lower = inhibition) in test [2] was found to be 37.4%. Moreover, in test [3], the GTP binding, percent of control amounted to 85.6%. The molecule further displayed a GTP binding signal, raw median fluorescence (lower = inhibition) (MCF (arbitrary fluorescence units)) in test [5] of 270.
As for `O=C(Nc1cccc(-c2nnc(-c3ccco3)o2)c1)c1ccccc1`, the molecule was called inactive in test [1], in test [4] and in test [6]. In addition, the fluorescence, percent of control (lower = inhibition) in test [2] worked out at 33.7%. In test [3], this molecule yielded a GTP binding, percent of control of 76.1%. Also, in test [5], the GTP binding signal, raw median fluorescence (lower = inhibition) (MCF (arbitrary fluorescence units)) is 190.
In the case of `CCC(C)N1C(=O)/C(=C/c2c(NCCCOC(C)C)nc3c(C)cccn3c2=O)SC1=S` (stereo not given), the outcome in test [1], in test [4] and in test [6] was inactive. Also, the fluorescence, percent of control (lower = inhibition) in test [2] was 130%. In test [3], the GTP binding, percent of control was 136%. The GTP binding signal, raw median fluorescence (lower = inhibition) (MCF (arbitrary fluorescence units)) in test [5] worked out at 244.
As to `NC1=NC(=O)/C(=C/c2cn(CCC(=O)O)nc2-c2ccc(Cl)cc2)S1`, the call in test [1], in test [4] and in test [6] was inactive. Also, in test [2], the fluorescence, percent of control (lower = inhibition) amounted to 18.2%. The same molecule had a GTP binding, percent of control in test [3] of 42.4%. In test [5], this molecule gave a GTP binding signal, raw median fluorescence (lower = inhibition) (MCF (arbitrary fluorescence units)) of 65.5.
`COc1ccccc1C(=O)N=Nc1c(O)[nH]c2ccc([N+](=O)[O-])cc12`: the molecule was classed as inactive in test [1], in test [4] and in test [6]. For the same molecule, the fluorescence, percent of control (lower = inhibition) in test [2] stood at 23.9%. Further, the GTP binding, percent of control in test [3] worked out at 51.1%. Further, the GTP binding signal, raw median fluorescence (lower = inhibition) (MCF (arbitrary fluorescence units)) in test [5] came to 115.
`CCOC(=O)C1=NN(c2ccc(C)cc2)CC1C(=O)OC` (stereo not given): the molecule was called inactive in test [1], in test [4] and in test [6]. The fluorescence, percent of control (lower = inhibition) in test [2] amounted to 41.5%. Moreover, the GTP binding, percent of control in test [3] is 86.3%. The GTP binding signal, raw median fluorescence (lower = inhibition) (MCF (arbitrary fluorescence units)) in test [5] was 244.
For `COc1cc2[nH]c(=S)nc(NCCCOC(C)C)c2cc1OC`, the molecule was classed as inactive in test [1], in test [4] and in test [6]. The fluorescence, percent of control (lower = inhibition) in test [2] was 38.7%. Moreover, the GTP binding, percent of control in test [3] is 50.6%. Also, in test [5], the GTP binding signal, raw median fluorescence (lower = inhibition) (MCF (arbitrary fluorescence units)) is 116.
As for `Cc1c(Cl)cccc1NS(=O)(=O)c1ccc2c(c1)C1C=CCC1C(c1ccc(C(=O)O)cc1)N2` (stereo not given), the molecule was called inactive in test [1], in test [4] and in test [6]. For the same molecule, the fluorescence, percent of control (lower = inhibition) in test [2] amounted to 22.3%. For the same molecule, the GTP binding, percent of control in test [3] came out at 72.9%. This molecule came in with a GTP binding signal, raw median fluorescence (lower = inhibition) (MCF (arbitrary fluorescence units)) in test [5] of 222.
As to `CCOC(=O)c1c(C)[nH]c(C)c1C(=O)COc1ncnc2cc([N+](=O)[O-])ccc12`, the outcome in test [1], in test [4] and in test [6] was inactive. The fluorescence, percent of control (lower = inhibition) in test [2] was found to be 33.9%. Also, in test [3], the GTP binding, percent of control came out at 76.2%. The same molecule had a GTP binding signal, raw median fluorescence (lower = inhibition) (MCF (arbitrary fluorescence units)) in test [5] of 186.
`O=C(NC1CCCCC1)C(c1ccco1)N(Cc1ccco1)C(=O)c1ccco1` (stereo not given): the molecule was called inactive in test [1], in test [4] and in test [6]. The fluorescence, percent of control (lower = inhibition) in test [2] worked out at 90.7%. The same molecule gave a GTP binding, percent of control in test [3] of 174%. Moreover, in test [5], the GTP binding signal, raw median fluorescence (lower = inhibition) (MCF (arbitrary fluorescence units)) came out at 176.
Regarding `CN(C)c1ccc(/C=C2\SC(=S)N(Nc3ncc(C(F)(F)F)cc3Cl)C2=O)cc1`, the molecule was classed as inactive in test [1], in test [4] and in test [6]. Besides, the fluorescence, percent of control (lower = inhibition) in test [2] was 139%. The same molecule yielded a GTP binding, percent of control in test [3] of 236%. The molecule also came in with a GTP binding signal, raw median fluorescence (lower = inhibition) (MCF (arbitrary fluorescence units)) in test [5] of 230.
`N#Cc1c(-c2cccc(Br)c2)cc(-c2ccco2)[nH]c1=O`: the molecule was classed as inactive in test [1], in test [4] and in test [6]. Besides, the fluorescence, percent of control (lower = inhibition) in test [2] was 23.1%. The molecule further showed a GTP binding, percent of control in test [3] of 58.9%. In test [5], this molecule yielded a GTP binding signal, raw median fluorescence (lower = inhibition) (MCF (arbitrary fluorescence units)) of 182.
Turning to `CCOc1nnc(C)c2c(C)n(-c3cccc(Cl)c3)nc12`, the molecule was called inactive in test [1], in test [4] and in test [6]. For the same molecule, in test [2], the fluorescence, percent of control (lower = inhibition) stood at 155%. In test [3], this molecule had a GTP binding, percent of control of 168%. This molecule also came in with a GTP binding signal, raw median fluorescence (lower = inhibition) (MCF (arbitrary fluorescence units)) in test [5] of 312.
Regarding `O=S(=O)(Cc1ccccc1)N1CCc2ccccc21`, the molecule was classed as inactive in test [1], in test [4] and in test [6]. In addition, the fluorescence, percent of control (lower = inhibition) in test [2] is 48.6%. In test [3], this molecule yielded a GTP binding, percent of control of 63.7%. The molecule also displayed a GTP binding signal, raw median fluorescence (lower = inhibition) (MCF (arbitrary fluorescence units)) in test [5] of 202.

(Values after PubChem BioAssay.)
